Source: PubChem BioAssay
Activity calls are given as the source filed them. Unless noted, how the calls were made is not given here.

Columns and labels:
[1] = system: Wnt5a (protein binding on small-molecule microarray); assay: small molecules binding Wnt5a protein – biophysical, small-molecule microarray, 635/667 nm fluorescence, primary screen (AID 1142); conditions: 635 nm fluorescence, higher = more signal;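 further: fluorescence read at 667 nm with signal to noise per printed feature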
[2] = ATP-based viability of Huh7 replicon cells – cell-based, CellTiter-Glo luminescence, basal, 48 h, cytotoxicity control for HCV replication inhibitor project, primary screen (AID 1143); conditions: higher = more signal, called active from +8 up or from −8 down;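 further: Huh7 hepatoma cells carrying a hepatitis C replication reporter with no stimulus; test concentration not given here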
[3] = Pseudomonas biofilm growth suppression – PAO1 strain, BacTiter-Glo luminescence, LB-PBS, primary screen (AID 1144); conditions: P. aeruginosa PAO1 biofilm, 12 h, higher = more signal
[4] = basal CRE-LacZ reporter activity in PC12 – cell-based, unstimulated, primary screen (AID 1145); conditions: no forskolin, luminescence, 4.5 h, higher = more signal, called active from +8 up or from −8 down
[5] = forskolin-driven CRE-LacZ activity in PC12 – cell-based, CRE-LacZ reporter, forskolin-stimulated, primary screen (AID 1146); conditions: luminescence, 4.5 h, higher = more signal, called active from +8 up or from −8 down;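 further: PC12 cells with 6xCRE LacZ reporter stimulated by forskolin 10 µM; beta-galactosidase reporter signal reflecting CREB driven transcription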
[6] = target: Streptavidin (Streptomyces avidinii) (UniProt P22629); assay: compounds binding control protein streptavidin – biophysical, small-molecule microarray, 635/667 nm fluorescence, artefact control for SMM compound annotation, primary screen (AID 1147); conditions: higher = more signal;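 further: signal reflects streptavidin binding to arrayed compounds as a control protein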
[7] = probe aInhba binding on compound microarray – biochemical, small-molecule microarray, 635/667 nm fluorescence, primary screen (AID 1148); conditions: higher = more signal;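 further: score merges 667nm spot fluorescence with signal-to-noise for antibody binding to printed compounds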
Torsin-1A (Homo sapiens) [8] = target: Torsin-1A (Homo sapiens) (UniProt O14656); assay: TOR1A wild-type binding on microarray – cell lysate, small-molecule microarray, lysate, 635/667 nm, primary screen (AID 1149); conditions: COS7 hTOR1A-WT lysate, 635 nm fluorescence, higher = more signal
Torsin-1A (Homo sapiens) [9] = target: Torsin-1A (Homo sapiens) (UniProt O14656); assay: torsin A mutant lysate binding on microarrays – cell lysate, small-molecule microarray, COS7 lysate, 635/667 nm fluorescence, primary screen (AID 1150); conditions: COS7 hTOR1A mutant lysate, 635 nm fluorescence, higher = more signal;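 further: score pools 667 nm emission and signal to noise measuring lysate protein binding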
[10] = system: Sonic hedgehog protein (Shh); assay: Sonic hedgehog microarray binding compounds – biochemical, small-molecule microarray, 635/667 nm fluorescence, primary screen (AID 1151); conditions: 635 nm fluorescence, higher = more signal;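 further: Shh protein binding to compounds spotted on small-molecule microarray slides; score combines spot fluorescence intensity with signal-to-noise across triplicate slides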

Torsin-1A (Homo sapiens), sequence (O14656 whole entry, looked up): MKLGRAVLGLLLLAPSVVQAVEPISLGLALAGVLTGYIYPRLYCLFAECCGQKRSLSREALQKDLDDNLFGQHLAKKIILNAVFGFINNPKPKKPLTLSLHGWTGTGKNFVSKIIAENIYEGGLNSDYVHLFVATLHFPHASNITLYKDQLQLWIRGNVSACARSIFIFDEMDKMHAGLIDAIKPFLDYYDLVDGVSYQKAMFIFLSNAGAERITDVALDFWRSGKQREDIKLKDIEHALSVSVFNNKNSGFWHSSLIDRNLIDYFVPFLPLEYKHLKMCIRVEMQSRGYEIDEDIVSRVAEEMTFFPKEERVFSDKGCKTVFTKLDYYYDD
Streptavidin (Streptomyces avidinii), sequence (P22629 whole entry, looked up): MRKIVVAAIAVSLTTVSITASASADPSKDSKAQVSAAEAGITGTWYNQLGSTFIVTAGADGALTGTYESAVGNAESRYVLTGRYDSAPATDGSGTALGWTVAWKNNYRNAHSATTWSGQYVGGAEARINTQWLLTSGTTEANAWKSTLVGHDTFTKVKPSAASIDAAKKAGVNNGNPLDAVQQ

SMILES	composite z-score [1]	z-score [2]	z-score [3]	z-score [4]	z-score [5]	composite z-score [6]	composite z-score [7]	composite z-score (Torsin-1A (Homo sapiens) [8])	composite z-score (Torsin-1A (Homo sapiens) [9])	composite z-score [10]
C=C/C=C/[C@H]1C(=C)CN([C@@H](Cc2ccccc2)C(=O)OC)[C@@H]1[C@H](O)Cc1ccccc1	-0.224	-0.123 (inactive)	0.0605 (inactive)	5.75 (inactive)	0.794 (inactive)	-0.663	-0.0736	-1.74	-1.4	0.122
Cc1ccc(S[C@]2(C(=O)NCC(C)C)CC(=O)N(Cc3cc(C(F)(F)F)cc(C(F)(F)F)c3)[C@@H]2c2ccc(CO)cc2I)cc1	-0.0088	-1.19 (inactive)	-0.486 (inactive)	0.441 (inactive)	0.845 (inactive)	-0.634	0.0173	-1.72	-0.913	-1.05
O=C1[C@H]2C=C(Br)[C@H](C[C@@H]2c2ccccc2)[C@@]12CO2	0.127	-0.856 (inactive)	0.552 (inactive)	1.58 (inactive)	4.2 (inactive)	0.105	0.0528	0.175	0.273	0.982
C=CCNC(=O)[C@H]1[C@@H]2C(=O)O[C@@H](c3ccccc3)[C@@H](c3ccccc3)N2[C@@H](c2ccccc2OCCO)[C@]12C(=O)Nc1ccc(C#CC3=CCCCC3)cc12	0.291	-6.47 (inactive)	1.64 (inactive)	0.484 (inactive)	1.05 (inactive)	0.0808	0.0074	1.23	1.14	1.61
CC(=O)N1Cc2ccccc2C[C@@]2(COC(c3ccc(OCCCO)cc3)=N2)C1=O	0.36	-2.57 (inactive)	-0.957 (inactive)	1.82 (inactive)	-1.42 (inactive)	1.23	0.407	0.135	0.997	0.504
OC([C@@H]1CC(c2ccccc2)=NO1)[C@H]1CC(c2ccccc2)=NO1 (stereo not given in full)	0.0286	-0.263 (inactive)	-0.00202 (inactive)	2.31 (inactive)	-0.487 (inactive)	0.133	0.027	0.0801	-0.174	0.394
C=CCC(OC(C)=O)[C@@H]1[C@@H](N(Cc2ccc(-c3cccc(C(F)(F)F)c3)o2)C(=O)Cc2ccc(F)cc2)c2cc(OCCCO)ccc2N1C(=O)Cc1ccc(OC)cc1 (stereo not given in full)	-0.186	-0.705 (inactive)	-1.63 (inactive)	0.236 (inactive)	0.239 (inactive)	-1.07	-0.183	-2.21	-0.945	0.392
